Experimental data reported in PubChem BioAssay (EPA / NIEHS).
Calls of active or inactive are those of the source. The calls were made as follows: active = hit-call score of the fitted dose curve at least 0.9, where 1 is the maximum; inactive = score below 0.9.

How the values were obtained:
[1] = APR_HepG2_CellCycleArrest_1hr: Apredica 1-hour HepG2 Assay for Cell Cycle Arrest (AID 2282666); conditions: high-content imaging, actives raise or lower the signal
How it was run: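 Cell cycle arrest scored from nuclear DNA content (Hoechst 33342) using high-content imaging of fixed HepG2 cells after 1 h treatment across 0.39–200 uM, in duplicate. Gain or loss fitted relative to 0.5% DMSO.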

[2] = APR_HepG2_MicrotubuleCSK_1hr: Apredica 1-hour HepG2 Assay for Microtubule CSK Stabilty (AID 2282669); conditions: HepG2 microtubule cytoskeleton imaging, actives raise or lower the signal
How it was run: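 Alpha-tubulin immunofluorescence, imaged by automated high-content microscopy with Hoechst nuclear segmentation, measured cytoskeletal change after 1 h dosing of HepG2 at 0.39–200 uM in 0.5% DMSO. Activity fitted in both directions relative to DMSO.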

[3] = APR_HepG2_NuclearSize_1hr: Apredica 1-hour HepG2 Assay for Nuclear Size (AID 2282670); conditions: high-content imaging, actives raise or lower the signal
How it was run: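 Nuclear size measured by high-content imaging of Hoechst 33342 nuclear stain after formaldehyde fixation; human HepG2 line exposed 1 hr to compounds at 0.39–200 uM in 0.5% DMSO, with bidirectional curve fitting relative to DMSO.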

[4] = APR_HepG2_p53Act_1hr: Apredica 1-hour HepG2 Assay for p53 Activation (AID 2282671); conditions: high-content imaging, actives raise or lower the signal
How it was run: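 After 1 h exposure (0.39–200 uM, 0.5% DMSO final, duplicates), fixed HepG2 cells were labelled with anti-p53 antibody plus Hoechst nuclear stain. Fluorescence quantified by automated 20x imaging; changes fitted in both directions against DMSO.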

[5] = APR_HepG2_MitoticArrest_1hr: Apredica 1-hour HepG2 Assay for Mitotic Arrest (AID 2282672); conditions: high-content imaging, actives raise or lower the signal
How it was run: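 Ten-point concentration series (0.39 to 200 uM, duplicates, 0.5% v/v DMSO) applied to human HepG2 liver cells for 1 hr. High-content imaging of phospho-histone H3 and Hoechst-stained nuclei after fixation and permeabilization; DMSO-normalised bidirectional fit.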

[6] = APR_HepG2_P-H2AX_1hr: Apredica 1-hour HepG2 Assay for H2AX Phosphorylation (AID 2282673); conditions: high-content imaging, actives raise or lower the signal
How it was run: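 Phospho-H2A.x immunofluorescence (1:200, FITC secondary) plus Hoechst nuclear stain, quantified by high-content imaging in HepG2 after 1 hr compound exposure. Ten concentrations, 0.39 to 200 uM, in duplicate with 0.5% DMSO; fit both directions against DMSO.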

[7] = APR_HepG2_MitoMass_1hr: Apredica 1-hour HepG2 Assay for Mitochondrial Mass (AID 2282674); conditions: high-content imaging, actives raise or lower the signal
How it was run: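 Mitochondrial mass is taken from MitoTracker Red CMXRos (250 nM, 30 min, pre-fixation) fluorescence imaged at 20x in HepG2 cells. Exposure lasted 1 hr across ten concentrations, 0.39 to 200 uM, 0.5% DMSO; DMSO baseline, bidirectional fitting.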

[8] = APR_HepG2_MitoMembPot_1hr: Apredica 1-hour HepG2 Assay for Mitochondrial Membrane Potential (AID 2282675); conditions: imaging, actives raise or lower the signal
How it was run: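 Mitochondrial membrane potential read as MitoTracker Red CMXRos intensity by automated imaging of fixed HepG2 cells. Dye at 250 nM for 30 min pre-fixation; compounds 0.39 to 200 uM for 1 hour, duplicate wells, 0.5% DMSO.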

[9] = APR_HepG2_CellCycleArrest_24hr: Apredica 24-hour HepG2 Assay for Cell Cycle Arrest (AID 2282905); conditions: imaging, actives raise or lower the signal;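 also: cell cycle arrest scored as ratio of 2N to 4N nuclear DNA content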
How it was run: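 Compounds (0.39 to 200 uM, final DMSO 0.5% v/v) are applied to HepG2 cells for 24 hours; cells are then fixed, permeabilized and nuclei labeled with Hoechst 33342. Automated imaging measures DNA content, and activity is fitted in both directions against DMSO.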

[10] = APR_HepG2_NuclearSize_24hr: Apredica 24-hour HepG2 Assay for Nuclear Size (AID 2282907); conditions: high-content imaging, actives raise or lower the signal
How it was run: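 Nuclear size is measured by fluorescence high-content imaging of Hoechst-labelled HepG2 nuclei after 24 hr of treatment (0.39–200 uM, 0.5% DMSO). Cells are fixed in 3.7% formaldehyde before staining, and DMSO serves as the baseline for bidirectional curve fitting.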

[11] = APR_HepG2_CellLoss_24hr: Apredica 24-hour HepG2 Assay for Cell Loss (AID 2282908); conditions: high-content imaging;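 as to AC50: fit in both directions so a hit may be cell loss or gain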
How it was run: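 Nuclear count serves as the viability measure: treated cells are fixed, permeabilized and labelled with Hoechst 33342, and six images per well are analysed to identify valid nuclei. Doses span 0.39–200 uM, and activity in either direction is scored against DMSO.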

[12] = APR_HepG2_MicrotubuleCSK_24hr: Apredica 24-hour HepG2 Assay for Microtubule CSK Stabilty (AID 2282909); conditions: HepG2 microtubule cytoskeleton imaging, actives raise or lower the signal
How it was run: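 Compounds were applied to HepG2 cells for 24 hours across 0.39–200 uM in duplicate, with final DMSO at 0.5% v/v. Fixed, permeabilized cells were labeled for alpha-tubulin and nuclei, and tubulin fluorescence was quantified by imaging, fitted bidirectionally against DMSO.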

[13] = APR_HepG2_MitoticArrest_24hr: Apredica 24-hour HepG2 Assay for Mitotic Arrest (AID 2282910); conditions: high-content imaging, actives raise or lower the signal
How it was run: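 HepG2, 24 hr dosing, 0.39–200 uM, 0.5% DMSO final. Formaldehyde-fixed, Triton-permeabilised, anti-phospho-histone H3 plus Hoechst. ArrayScan imaging at 20x; bidirectional fit vs DMSO baseline.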

[14] = APR_HepG2_MitoMass_24hr: Apredica 24-hour HepG2 Assay for Mitochondrial Mass (AID 2282912); conditions: high-content imaging, actives raise or lower the signal
How it was run: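 After 24 hr of treatment at 0.39 to 200 uM, HepG2 cells take up 250 nM MitoTracker Red CMXRos for 30 min and are then fixed with 3.7% formaldehyde. Per-well images are quantified, and any change in either direction is scored against solvent.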

[15] = APR_HepG2_p53Act_24hr: Apredica 24-hour HepG2 Assay for p53 Activation (AID 2282913); conditions: high-content imaging, actives raise or lower the signal;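 also: p53 protein immunofluorescence averaged per cell in HepG2 with Hoechst nuclei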
How it was run: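 Read-out: Cy5 immunofluorescence for p53 in fixed, permeabilized HepG2, imaged by HCS with Hoechst-defined nuclei. Dosing was 24 hr at 0.39–200 uM in 0.5% DMSO. Curves were fitted bidirectionally relative to DMSO.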

[16] = APR_HepG2_CellCycleArrest_72hr: Apredica 72-hour HepG2 Assay for Cell Cycle Arrest (AID 2282914); conditions: high-content imaging, actives raise or lower the signal
How it was run: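 HepG2, 72 hr exposure, 10-point 0.39–200 uM, duplicate, 0.5% DMSO final. Fix 3.7% formaldehyde 30 min RT, Triton X-100 0.5%, Hoechst 33342 2 ug/mL. ArrayScan 20x, six fields/well; DNA content per nucleus; bidirectional fit vs DMSO.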

[17] = APR_HepG2_CellLoss_72hr: Apredica 72-hour HepG2 Assay for Cell Loss (AID 2282915); conditions: high-content imaging
How it was run: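 HepG2 cells exposed 72 h to compound at 0.39–200 uM (10 concentrations, duplicate) in 0.5% DMSO. Fixed with 3.7% formaldehyde and Hoechst 33342-stained. Imaged at 20x; nuclear count gives cell number, fitted bidirectionally versus DMSO.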

[18] = APR_HepG2_StressKinase_1hr: Apredica 1-hour HepG2 Assay for Stress Kinase (AID 2282906); conditions: HepG2 stress kinase (phospho-c-Jun) imaging, actives raise or lower the signal
How it was run: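 High-content imaging of phospho-c-Jun immunostaining (with Hoechst nuclear identification) after a 1 h exposure of HepG2 cells to 10 concentrations from 0.39 to 200 uM, final DMSO 0.5%. Fitted bidirectionally against DMSO.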

[19] = APR_HepG2_MitoMembPot_24hr: Apredica 24-hour HepG2 Assay for Mitochondrial Membrane Potential (AID 2282911); conditions: imaging, actives raise or lower the signal
How it was run: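 HepG2, 24 hr dosing, 10 concentrations 0.39–200 uM, 0.5% DMSO final. Live-cell MitoTracker Red CMXRos 250 nM 30 min, then 3.7% formaldehyde fix. HCS fluorescence imaging, 20x; bidirectional fit vs DMSO baseline.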

[20] = APR_HepG2_CellLoss_1hr: Apredica 1-hour HepG2 Assay for Cell Loss (AID 2282668); conditions: high-content imaging;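 also: curves fitted both ways against DMSO so gain or loss of cells counts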
How it was run: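 Cell number comes from high-content imaging of Hoechst-labelled nuclei in fixed HepG2 cells. Cells were exposed for 1 h to ten concentrations from 0.39 to 200 uM in 0.5% DMSO. Gain or loss was fitted against DMSO controls.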

Measured: AC50

CC1(C(=O)Nc2ccc(O)c(Cl)c2Cl)CCCCC1
active: [12] 94 µM | [17] 71.2 µM
inactive: [1] | [2] | [3] | [4] | [5] | [6] | [7] | [8] | [9] | [10] | [11] | [13] | [14] | [15] | [16]

CCc1cccc(C)c1N(C(=O)CCl)C(C)COC (centres undefined)
inactive: [1] | [2] | [3] | [4] | [5] | [6] | [7] | [8] | [9] | [18] | [10] | [11] | [12] | [13] | [19] | [14] | [15] | [16]

CSc1nc(NC(C)C)nc(NC(C)C)n1
inactive: [1] | [20] | [2] | [4] | [5] | [6] | [7] | [9] | [18] | [10] | [11] | [12] | [13] | [14] | [15] | [16]

CN1COCN(Cc2cnc(Cl)s2)C1=N[N+](=O)[O-]
inactive: [1] | [20] | [2] | [4] | [5] | [6] | [7] | [9] | [10] | [11] | [12] | [13] | [14] | [15] | [16] | [17]

FC(F)C(F)(F)OCC(Cn1cncn1)c1ccc(Cl)cc1Cl (centres undefined)
inactive: [1] | [2] | [4] | [5] | [6] | [7] | [9] | [10] | [13] | [19] | [14] | [15]
active: [11] 48.7 µM | [12] 103 µM | [16] 75.8 µM

CC(C)N(C(=O)SCC(Cl)=C(Cl)Cl)C(C)C
inactive: [1] | [2] | [4] | [5] | [6] | [7] | [9] | [18] | [10] | [12] | [13] | [14] | [15] | [16]
active: [11] 113 µM | [17] 110 µM

CN(C)NC(=O)CCC(=O)O
inactive: [1] | [20] | [2] | [3] | [4] | [5] | [6] | [7] | [8] | [9] | [10] | [11] | [12] | [13] | [19] | [14] | [15] | [16]

CCOP(=S)(Oc1cnc(C(C)(C)C)nc1)OC(C)C (centres undefined)
inactive: [1] | [2] | [3] | [4] | [5] | [6] | [7] | [8] | [10] | [11] | [12] | [13] | [19] | [14] | [15]
active: [9] 152 µM | [16] 113 µM | [17] 82.7 µM

C#CC(C)(C)NC(=O)c1cc(Cl)cc(Cl)c1
inactive: [1] | [2] | [4] | [5] | [6] | [7] | [9] | [10] | [11] | [12] | [13] | [14] | [15] | [16]

CCC(=O)Nc1ccc(Cl)c(Cl)c1
inactive: [1] | [2] | [4] | [5] | [6] | [7] | [18] | [10] | [11] | [12] | [13] | [14] | [15] | [16]
active: [9] 79.3 µM

CCOP(=S)(OCC)SCCSCC
inactive: [1] | [2] | [3] | [4] | [5] | [6] | [7] | [9] | [18] | [10] | [11] | [12] | [13] | [14] | [15] | [16]

CCCOCC(=Nc1ccc(Cl)cc1C(F)(F)F)n1ccnc1
inactive: [1] | [2] | [3] | [4] | [5] | [6] | [7] | [9] | [18] | [10] | [11] | [12] | [13] | [14] | [15] | [16]

CCCOc1nn(C(=O)NS(=O)(=O)c2ccccc2C(=O)OC)c(=O)n1C
inactive: [1] | [20] | [2] | [4] | [5] | [6] | [7] | [8] | [9] | [18] | [10] | [11] | [12] | [13] | [14] | [15] | [16]

CC(C)=CC1C(C(=O)OCN2C(=O)C3=C(CCCC3)C2=O)C1(C)C (centres undefined)
inactive: [1] | [2] | [3] | [4] | [5] | [6] | [7] | [8] | [9] | [10] | [13] | [14] | [15] | [16]
active: [11] 109 µM | [12] 105 µM | [17] 100 µM
